Measured values reported in PubChem BioAssay (NCATS).
Records with an inconclusive call do not appear. Calls of active or inactive are those of the source. Unless noted, the call rests on the fitted dose curve.

Columns and labels:
[1] = Cell Viability - BJ (AID 421); conditions: BJ fibroblast viability, qHTS;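 further: potency means the concentration at half of the fitted maximal effect; cells exposed to compound for 40 hours at 37 °C before readout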
Method in brief: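 Quantitative HTS: ATP depletion in BJ cells after 40 hr compound exposure in complete culture medium, detected with CellTiter-Glo; AC50 from standard Hill fits.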

[2] = Cell Viability - Jurkat (AID 426;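 active means dose-dependent loss of cell ATP signal giving a full or clear fitted curve, ranked by lower potency value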;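 further: potency means the concentration at half of the fitted maximal effect; cells exposed to compound for 40 hours at 37 °C before ATP read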); conditions: qHTS
Method in brief: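 Cells of the human T-cell leukemia line Jurkat (E6-1) are seeded at 5000 per well, treated with compound across a concentration range for 40 hours at 37 °C, then lysed with CellTiter-Glo; luminescence reports ATP.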

[3] = Cell Viability - Hek293 (AID 427;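 active means compounds whose dose-response curve shows a full or clear partial loss of cell viability, called from curve shape rather than a numeric limit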;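 further: potency means the concentration at half of the fitted maximal effect; cells exposed to compound for 40 hours at 37 °C before reading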); conditions: qHTS
Method in brief: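 AC50 values derive from Hill-modelled concentration-response of ATP-based luminescence, normalized between DMSO-only and 100 uM tamoxifen controls. Cells were exposed in complete culture medium for 40 hr at 37 °C before detection.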

[4] = Cell Viability - HepG2 (AID 433); conditions: qHTS;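 further: potency means the concentration at half of the fitted maximal effect; potency for ATP loss meaning cytotoxicity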
Method in brief: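 Cytotoxicity is scored as loss of intracellular ATP in HepG2 cells exposed to compounds for 40 h. Concentration-response curves, normalized to DMSO and 100 uM tamoxifen, give AC50 values.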

[5] = Cell Viability - MRC5 (AID 434); conditions: MRC5 lung fibroblast viability, qHTS;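 further: potency means the concentration at half of the fitted maximal effect; potency reflects cytotoxicity seen as loss of intracellular ATP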
Method in brief: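 ATP luminescence read-out (CellTiter-Glo, 20 min RT) after 40 hr, 37 °C compound exposure of 1500 MRC5 cells/well. Data normalized to DMSO (basal) and 100 uM tamoxifen (100% inhibition); AC50 from standard Hill equation.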

[6] = Cell Viability - SK-N-SH (AID 435); conditions: SK-N-SH neuroblastoma cell viability qHTS;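 further: potency means the concentration at half of the fitted maximal effect; compound exposure lasted 40 h at 37 °C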
Method in brief: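 Cells seeded at 1500 per well and incubated 5 hr at 37 °C. Compound added, then 40 hr at 37 °C. CellTiter-Glo added, 20 min at room temperature, luminescence read.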

[7] = target: Mitogen-activated protein kinase 10 (Mus musculus) (UniProt Q61831); experiment: JNK3 AlphaScreen Assay (AID 530; active means well fitted curve in either direction with a large enough effect, not every such curve was filed as active;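 further: kinase came from lysate of stimulated human HepG2 cells; signal reports phosphorylation of biotinylated GST-cJun 1-79 at Ser73 with 10 µM ATP; on the % scale 0 is the no-effect control and ±100 the full control effect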); conditions: JNK3 lysate, c-Jun phosphorylation; series mostly up to 57.1 µM
Method in brief: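 Activity was read by AlphaScreen after JNK3-containing HepG2 lysate (cytokine pre-activated) phosphorylated biotinylated GST-cJun with 10 uM ATP at room temperature. Phospho-Ser73 cJun antibody with Protein-A acceptor beads provided detection.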

[8] = Cell Viability - N2a (AID 540; active means well fitted curve in the direction sought with a large enough effect; an effect the other way counts as inactive or inconclusive;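 further: cells exposed to compound for 40 h at 37 °C; plate controls were DMSO alone for no effect and tamoxifen control for full effect; nearly all actives have a fitted effect of over 45% in size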); conditions: N2a mouse neuroblastoma cell viability; activity change, negative = cytotoxicity: at 92.2 µM (top of the series)
Method in brief: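 Cytotoxicity was scored as loss of cellular ATP in N2a cells, a mouse neuroblastoma line. Compounds are applied in a qHTS concentration series for 40 hr at 37 °C.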

[9] = Cell Viability - NIH 3T3 (AID 541; active means well fitted curve in the direction sought with a large enough effect; an effect the other way counts as inactive or inconclusive;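 further: plate controls were DMSO alone for no effect and tamoxifen positive control for full effect; nearly all actives have a fitted effect of over 25% in size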); conditions: NIH 3T3 cell viability, qHTS; activity change, negative = cytotoxicity: at 92.2 µM (top of the series)
Method in brief: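 Cells seeded at 1000/well, rested 5 hr at 37 °C, then dosed and incubated 40 hr at 37 °C. CellTiter-Glo added, 20 min room temperature, luminescence read. AC50 by Hill fit.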

[10] = Cell Viability - HUV-EC-C (AID 542; active means well fitted curve in the direction sought with a large enough effect; an effect the other way counts as inactive or inconclusive; further: on the % scale 0 is the no-effect control and ±100 the full control effect; nearly all actives have a fitted effect of over 35% in size); conditions: HUV-EC-C endothelial cell viability, qHTS; series mostly up to 92.2 µM
Method in brief: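 Cells were seeded at 1000 per well and incubated 5 hr at 37 °C before compound addition. After 40 hr at 37 °C, CellTiter-Glo reagent was added for 20 min and luminescence read. AC50 values came from Hill-equation modelling.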

CCCCCCCN
inactive: Potency [1] > 92 µM | Potency [2] > 92 µM | Potency [3] > 92 µM | Potency [4] > 92 µM | Potency [5] > 92 µM | Potency [6] > 92 µM | outcome [7] | activity change, negative = cytotoxicity [8] -10.2% | Potency [9] | Potency [10]

Cc1cc(C)cc(N)c1
inactive: Potency [1] > 92 µM | Potency [2] > 92 µM | Potency [3] > 92 µM | Potency [4] > 92 µM | Potency [5] > 92 µM | Potency [6] > 92 µM | outcome [7] | activity change, negative = cytotoxicity [8] 0.732% | Potency [9] | Potency [10]

O=[N+]([O-])c1ccccc1CCO
inactive: Potency [1] > 92 µM | Potency [2] > 92 µM | Potency [3] > 92 µM | Potency [4] > 92 µM | Potency [5] > 92 µM | Potency [6] > 92 µM | outcome [7] | activity change, negative = cytotoxicity [8] -12.5% | Potency [9] | Potency [10]

O=C1CCC(=O)O1
inactive: Potency [1] > 92 µM | Potency [2] > 92 µM | Potency [3] > 92 µM | Potency [4] > 92 µM | Potency [5] > 92 µM | Potency [6] > 92 µM | outcome [7] | activity change, negative = cytotoxicity [8] 2.23% | Potency [9] | Potency [10]

CCOC(C)(C)C
inactive: Potency [1] > 92 µM | Potency [2] > 92 µM | Potency [3] > 92 µM | Potency [4] > 92 µM | Potency [5] > 92 µM | Potency [6] > 92 µM | outcome [7] | activity change, negative = cytotoxicity [8] -6.59% | Potency [9] | Potency [10]

CCCCCCC=O
inactive: Potency [1] > 92 µM | Potency [2] > 92 µM | Potency [3] > 92 µM | Potency [4] > 92 µM | Potency [5] > 92 µM | Potency [6] > 92 µM | outcome [7] | activity change, negative = cytotoxicity [8] -2.45% | Potency [9] | Potency [10]

Nc1cccc2c(=O)[nH][nH]c(=O)c12
inactive: Potency [1] > 92 µM | Potency [2] > 92 µM | Potency [3] > 92 µM | Potency [4] > 92 µM | Potency [5] > 92 µM | Potency [6] > 92 µM | outcome [7] | activity change, negative = cytotoxicity [8] 9.7% | Potency [9] | Potency [10]

Cc1ccc(C#N)cc1
inactive: Potency [1] > 92 µM | Potency [2] > 92 µM | Potency [3] > 92 µM | Potency [4] > 92 µM | Potency [5] > 92 µM | Potency [6] > 92 µM | outcome [7] | activity change, negative = cytotoxicity [8] 6% | Potency [9] | Potency [10]

O=[N+]([O-])c1ccc(NCCO)c(OCCO)c1
inactive: Potency [1] > 92 µM | Potency [2] > 92 µM | Potency [3] > 92 µM | Potency [4] > 92 µM | Potency [5] > 92 µM | Potency [6] > 92 µM | outcome [7] | activity change, negative = cytotoxicity [8] -0.601% | Potency [9] | Potency [10]

COC(=O)CS
inactive: Potency [1] > 92 µM | Potency [2] > 92 µM | Potency [3] > 92 µM | Potency [4] > 92 µM | Potency [5] > 92 µM | Potency [6] > 92 µM | outcome [7] | activity change, negative = cytotoxicity [8] -8.95% | Potency [9] | Potency [10]

O=C(O)/C=C/C(=O)O
inactive: Potency [1] > 92 µM | Potency [2] > 92 µM | Potency [3] > 92 µM | Potency [4] > 92 µM | Potency [5] > 92 µM | Potency [6] > 92 µM | outcome [7] | activity change, negative = cytotoxicity [8] 4.39% | Potency [9] | Potency [10]

O=C(O)c1cccc(Cl)c1Cl
inactive: Potency [1] > 92 µM | Potency [2] > 92 µM | Potency [3] > 92 µM | Potency [4] > 92 µM | Potency [5] > 92 µM | Potency [6] > 92 µM | outcome [7] | activity change, negative = cytotoxicity [8] -7.38% | Potency [9] | Potency [10]

CC(=O)OC(C)=O
inactive: Potency [1] > 92 µM | Potency [2] > 92 µM | Potency [3] > 92 µM | Potency [4] > 92 µM | Potency [5] > 92 µM | Potency [6] > 92 µM | outcome [7] | activity change, negative = cytotoxicity [8] 1.01% | Potency [9] | Potency [10]

CC(C)(C)c1ccc(OCC2CO2)cc1 (stereo not given)
inactive: Potency [1] > 92 µM | Potency [2] > 92 µM | Potency [3] > 92 µM | Potency [4] > 92 µM | Potency [5] > 92 µM | Potency [6] > 92 µM | outcome [7] | activity change, negative = cytotoxicity [8] -14.9% | Potency [9] | Potency [10]

ICCc1ccccc1
inactive: Potency [1] > 92 µM | Potency [2] > 92 µM | Potency [3] > 92 µM | Potency [4] > 92 µM | Potency [5] > 92 µM | Potency [6] > 92 µM | outcome [7] | activity change, negative = cytotoxicity [8] 0.359% | Potency [9] | Potency [10]

CCCC(Cl)CCCC(Cl)CCC(Cl)CCC(Cl)CCC(Cl)CCCC(Cl)CCC (stereo not given)
inactive: Potency [1] > 92 µM | Potency [2] > 92 µM | Potency [3] > 92 µM | Potency [4] > 92 µM | Potency [5] > 92 µM | Potency [6] > 92 µM | outcome [7] | activity change, negative = cytotoxicity [8] -0.927% | Potency [9] | Potency [10]
